In the library only some 12% were active in any assay of this set; here they are far more common.
G9a block – G9a (human) methyltransferase inhibition | Q96KQ7 | G9a H3K9 monomethylation, AlphaScreen, 2 h | Potency, µM (top dose mostly 102 µM), for inactives: at the top dose activity, negative = inhibition, most hits filed as inhibitors | 350,000 tested, 8.8% active; note: % is set by controls: 0 for no effect and ±100 for the full control effect; nearly all actives have a fitted effect of over 75% in size
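AlphaScreen detection with an anti-monomethyl H3K9 antibody quantified product after a 2 h room-temperature reaction containing 500 nM biotinylated H3K9 peptide, 20 µM SAM and 20 nM enzyme, which had been preincubated 15 min with compound.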
BAZ2B inh – blocks human BAZ2B; Q9UIF8; AlphaScreen BAZ2B-H3K14Ac peptide displacement; Potency, µM (doses to about 114 µM), for the others: at the highest dose activity change, negative = inhibition, usual class: inhibitors; 360,000 tested, 4.4% active; note: % is set by controls: 0 for no effect and ±100 for the full control effect; nearly all actives have a fitted effect of over 60% in size
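In this displacement format the biotinylated H3(5-23) peptide acetylated at Lys14 serves as ligand at 50 nM, with BAZ2B at 50 nM in PBS pH 7.4 containing 0.01% Tween-20. Donor and acceptor beads are 10 ug/mL final.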
Sfp PPTase inh – Sfp phosphopantetheinyl transferase inhibition; Potency, µM, for the others: largest response in the series, negative = inhibition, usual class: inhibitors; AID 1490; 310,000 tested, 3.5% active; Q9F4F7; Biochemical Sfp PPTase activity, qHTS;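 note: the enzyme is Sfp with the accession as filed and its product quenches rhodamine fluorescence; 0% = enzyme reaction without inhibitor and -100% = no enzyme wells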
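With Hepes-Na pH 7.6 buffer containing 10 mM MgCl2, Sfp (15 nM) modified BHQ-2-YbbR (12.5 uM) using rhodamine-CoA (5 uM). Two reads 30 minutes apart at 525/598 nm yielded each well's rate.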
JMJD2A Tudor inh – inhibitors of human JMJD2A Tudor domain | O75164 | 390,000 tested, 4.4% active | Potency, µM (highest dose often 114 µM), without a hit: at the top dose activity change, negative = inhibition, most hits filed as inhibitors | AlphaScreen JMJD2A-Tudor / H3K4me3 peptide binding; note: % is set by controls: 0 for no effect and ±100 for the full control effect; nearly all actives have a fitted effect of over 50% in size
HP1b chromo inh – inhibitors of HP1-beta chromodomain binding to methylated histone tails | P83916 | AlphaScreen HP1-beta / biotin-H3K9me3 peptide binding | Potency, µM (titrated, usually from 114 µM), for inactives: at the top dose activity change, negative = inhibition, most hits filed as inhibitors | 390,000 tested, 0.56% active; note: nearly all actives have a fitted effect of over 70% in size
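HP1-beta protein (50 nM final) preincubated 30 min at room temperature with biotinylated H3(1-18)K9me3 peptide (50 nM) in PBS pH 7.4, 0.01% Tween-20, then compound added for 30 min. AlphaScreen streptavidin donor/nickel chelate acceptor beads (10 ug/mL final), 30 min dark, luminescence read.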
L3MBTL1 inh – blocks human L3MBTL1 | AID 485360 | 230,000 tested, 0.66% active | Potency, µM (highest dose often 57.1 µM), for the others: top-dose activity, negative = inhibition, hits mostly inhibitors | AlphaScreen L3MBTL1–H3K9me1 peptide binding | Q9Y468; note: % is set by controls: 0 for no effect and ±100 for the full control effect; nearly all actives have a fitted effect of over 60% in size
Target sequence (Q9Y468 whole entry, looked up): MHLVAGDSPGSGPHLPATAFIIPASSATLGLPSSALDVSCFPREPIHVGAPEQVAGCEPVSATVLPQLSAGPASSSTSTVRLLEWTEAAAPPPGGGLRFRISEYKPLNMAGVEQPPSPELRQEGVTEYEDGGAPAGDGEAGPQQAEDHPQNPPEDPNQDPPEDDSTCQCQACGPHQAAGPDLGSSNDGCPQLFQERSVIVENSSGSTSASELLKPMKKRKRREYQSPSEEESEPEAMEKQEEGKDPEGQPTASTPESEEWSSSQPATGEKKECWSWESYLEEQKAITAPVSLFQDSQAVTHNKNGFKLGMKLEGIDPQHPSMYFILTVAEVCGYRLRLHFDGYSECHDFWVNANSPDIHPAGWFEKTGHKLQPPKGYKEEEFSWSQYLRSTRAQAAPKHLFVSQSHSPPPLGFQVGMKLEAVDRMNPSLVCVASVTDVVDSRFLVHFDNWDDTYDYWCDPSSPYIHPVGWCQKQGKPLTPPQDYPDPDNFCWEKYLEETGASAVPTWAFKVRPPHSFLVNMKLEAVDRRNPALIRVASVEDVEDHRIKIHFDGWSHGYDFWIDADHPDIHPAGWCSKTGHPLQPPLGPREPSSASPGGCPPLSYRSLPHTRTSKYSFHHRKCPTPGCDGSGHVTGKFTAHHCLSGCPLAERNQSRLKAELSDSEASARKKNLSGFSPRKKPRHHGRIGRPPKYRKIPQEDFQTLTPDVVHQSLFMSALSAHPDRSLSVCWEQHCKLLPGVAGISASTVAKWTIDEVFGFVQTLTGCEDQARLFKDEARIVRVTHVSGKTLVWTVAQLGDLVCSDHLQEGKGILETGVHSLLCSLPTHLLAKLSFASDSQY
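Displacement of a biotinylated histone H3(1-15) peptide monomethylated at Lys9 (75 nM) from L3MBTL1 (50 nM) was measured by AlphaScreen after a 30 min room-temperature compound incubation; cefsulodin titration served as intraplate control.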
Active calls of the source: *; u = inconclusive; x = no result shown; [ ] = another dose, or the depositor's remark. Calls come from the whole dose curve; as a rule, active = well fitted curve in the direction sought with a large enough effect; inconclusive = small, poorly fitted or top-dose-only effect, or another doubt; inactive = no such curve, though single readings can be large; an effect the other way counts as inactive or inconclusive. Potency is the fitted concentration of half-maximal effect.

SMILES	G9a block	BAZ2B inh	Sfp PPTase inh	JMJD2A Tudor inh	HP1b chromo inh	L3MBTL1 inh
O=c1cnc2cnc(Oc3ccccc3)nc2n1Cc1cccs1	-9%[12.7 µM]	x	13%	x	x	x
COc1ccccc1NC(=O)C1=C(C)NC(SCC(=O)c2ccc(C)cc2)=C(C#N)C1c1ccco1 (centres undefined)	u	-23%	45µM*	x	x	x
COc1cc(C(=O)NCCCNc2nc3cc(C)c(C)cc3cc2C#N)cc(OC)c1OC	13%[59 µM]	5%	79µM*	1%	62%	x
COc1ccc(S(=O)(=O)c2c(Nc3ccc(F)cc3)sc(C(=O)c3ccc(C)cc3C)c2N)cc1	-29%[59 µM]	u	x	u	5%[57 µM]	x
COC(=O)C(=O)/C=C(\O)c1c(C)cc(C)cc1C	18µM*	79µM*	-13%	u	8%	x
O=C(CCN1CCOCC1)c1ccccc1	45µM*	2%	12%	-8%	37%	x
Oc1ccc(Cl)cc1CNCC1CCCO1 (centres undefined)	-7%[2.33 µM]	50µM*	5%	3.2µM*	u	x
CC1Cc2cccc3c(O)c(C(=O)c4nn[nH]n4)c(=O)n1c23 (centres undefined)	8.9µM*	u	-32%	u	61%	3%
Cn1c(SCC(=O)N/N=C/C=C\c2ccco2)nc2ccccc21	x	u	-65%	56µM*	u	u
CCCc1cc(=O)[nH]c2nnc(SCC(=O)Nc3ccc(OC)cc3)n12	17%[59 µM]	-3%	x	-9%	32%	x
COc1cccc(NC(=O)Nc2cc(-c3cn4cccnc4n3)ccc2OC)c1	-31%[59 µM]	-28%	x	-14%	-17%	x
CSc1oc(-c2ccco2)nc1S(=O)(=O)c1ccc(Br)cc1	40µM*	-32%	-2%	-33%	28%	-12%
CC(C)c1ccc(NS(=O)(=O)c2ccc(N3C(=O)CCC3=O)cc2)cc1	x	-5%	-3%	-19%	7%	14%
COc1ccc2[nH]cc(CCNc3ccnc(-c4ccc5c(c4)OCO5)n3)c2c1	4%[0.501 µM]	x	u	x	x	x
COc1ccc2c(c1)c1c(c(=O)n(-c3cccc(C)c3)c(=O)n1CC(=O)N1CCCC1)n2C	u	u	x	-23%	-18%	x
O=C(O)CCc1ccc(-c2ccc(Br)cc2)n1-c1ccccc1O	u	-37%	x	-30%	-4%	x
O=C(O)/C=C/c1ccc(S(=O)(=O)Nc2ccc(OCc3ccccc3)cc2)cc1	17%[59 µM]	-28%	-3%	-11%	27%	x
CC(=O)Nc1cccc(NC(=S)Nc2ccc(F)cc2F)c1	u	10%	40µM*	-23%	21%	u
N#C/C=C1/NC(=O)c2ccccc2S1	45µM*	u	7%	-24%	16%	-10%
Cc1ccc(C)c(NC(=O)N2CCN(C(=O)c3nsc4ccccc34)CC2)c1	2%[59 µM]	3%	x	2%	24%[57 µM]	x
CCOC(=O)c1sc(C)nc1C1CCN(C(=O)OCC)CC1	45µM*	-6%	-14%	2%	-8%	x
COC(=O)C(CCSC)NS(=O)(=O)c1ccccc1Br (centres undefined)	x	x	16%	-8%	30%	x
CCOc1ccccc1NC(=S)N1CCN(c2ccc(OC)cc2)CC1	u	u	11%	u	14%	-14%
COc1cccc(CNC(=O)Cn2nc3c(cc2=O)CCCC3)c1OC	14%[59 µM]	6%	x	0%	14%[57 µM]	x
O=C(CSc1nnnn1C1CCCCC1)Nc1ccccc1F	x	-28%	22%	-3%	49%	3%
SMILES	G9a block	BAZ2B inh	Sfp PPTase inh	JMJD2A Tudor inh	HP1b chromo inh	L3MBTL1 inh
O=[N+]([O-])c1cc(-c2ccc(/C=N/c3nc4ccccn4c3-c3ccco3)o2)ccc1Cl	13µM*	45µM*	u	u	-17%	x
COc1ccc2nc3oc(C(=O)N(C)c4ccc(Cl)cc4)cc3cc2c1	-24%[59 µM]	x	x	-14%	30%	x
COc1ccc(CCN(C)CCC(=O)Nc2cc(C)ccc2C)cc1OC	13%[59 µM]	46%	-19%	-21%	24%	29%
O=C(O)c1ccc(NC(=S)NC(=O)c2ccc3ccccc3c2)cc1	x	8%	-2%	u	-2%	x
O=C(CNC(=O)C1CCCCCC1)OC(C(=O)Nc1cc(C(F)(F)F)ccc1Cl)c1ccccc1 (centres undefined)	x	x	x	-16%	x	x
FC(F)(F)c1nc2ccccc2n1CCNc1nc(CN2CCCCC2)cs1	45µM*	-35%	4%	-23%	27%	2%
CC(C)CC1=C/C(=C/c2ccc(-c3ccccc3)o2)C(=O)O1	13µM*	45µM*	u	u	u	u
Cc1ccc(-n2ncc(C(=O)NC3CCN(Cc4ccccc4)CC3)c2C2CCN(C(=O)OC(C)(C)C)CC2)cc1C	-33%[59 µM]	-1%[57.1 µM]	x	-35%	18%	x
CCCCC(=O)OC1=C(C(C)=O)N(Cc2ccccc2)S(=O)(=O)c2ccccc21	u	u	x	79µM*	15%	x
O=C(c1ccc(Cn2cc(Cl)cn2)o1)N1CCN(Cc2ccc3c(c2)OCO3)CC1	45µM*	u	-29%	-18%	4%	-7%
N#C/C(=C\c1c(Oc2ccc(F)cc2)nc2ccccn2c1=O)c1nc2ccccc2s1	2.2µM*	-4%	x	-16%	40%	x
CN(C)c1ncc2ncc(=O)n(Cc3ccc(F)cc3)c2n1	-3%[12.7 µM]	x	7%	x	x	x
COc1ccc2c(c1)c1c(c(=O)n(-c3ccc(C)cc3)c(=O)n1CC(=O)Nc1cc(C)ccc1C)n2C	-22%[59 µM]	-5%	x	-10%	17%	x
Cc1ccc(N(Cc2cc3ccc(C)cc3[nH]c2=O)C(=O)c2ccco2)cc1	u	-22%	22µM*	-36%	-2%	x
CCOc1ccc(NC(=O)c2oc3ccccc3c2NC(=O)Cc2cccc(C)c2)cc1	-4%[59 µM]	0%	x	-9%	34%	x
Cn1nnc2c(NCc3ccc(Cl)cc3)ncnc21	-5%[59 µM]	1%	x	-15%	10%	x
Cc1cc(C)c(/C([O-])=C(/C(=S)Nc2ccc(SC(F)F)cc2)[n+]2ccccc2)cc1C	35µM*	22µM*	-25%	u	-22%	u
